# Target: GPS1
# Assay: pooled miR-30 sensor sort-seq; sequence = guide strand
# Settings: shRNA
row,Sequence,sensor-assay potency score (higher = more potent)
1,TCCAGCTCCAAGAACAACTTGA,-0.994
2,TTGACATGGATCTGGTTGCGGA,-0.378
3,TACTGTTCCAGATCCAGGCTGG,0.176
4,TTGTAGTTCTTCAGGTCTGTGT,-0.35
5,AAGAACAACTTGAAGGAGCTGC,0.981
6,TTGCTGTGTGAGTCCACACGGG,-0.414
7,TAGCACTTGAGGGCGTTGCTGA,-0.484
8,TTCATCTCGTCCAGCATCTTGA,-0.805
9,TTGCGCTGCAGCTCCTGCCGGT,-0.804
10,AACAACTTGAAGGAGCTGCTGG,-0.415

# Target: GPT2
# Assay: as above
# Settings: shRNA
row,Sequence,sensor-assay potency score (higher = more potent)
1,TTGGTTAAACAGGTCTTCCGTC,0.251
2,TACAGCACCTTCTTGAAGGAGT,-0.472
3,TCATGCAGTAGAACATGTCTGG,0.355
4,TTAGCATCTTCTGGGAAGCTGG,-0.879
5,TTCACCTTCTGCAGCACCGTTT,-0.638
6,TTCAGGATCGTAGAAATGCCGT,-0.741
7,TTTCACCTTCTGCAGCACCGTT,-1.46
8,TTGATCACCTCCATGTAGCCTC,0.135
9,TAACAGATTCAGAGAACCCTGG,0.0686
10,TCTGTAACCACACTCGCCCATG,-1.08
11,TTGGCAGGAATGAAGATCCGAG,-0.485

# Target: GPX1
# Assay: as above
# Settings: shRNA
row,Sequence,sensor-assay potency score (higher = more potent)
1,TAGGTTTAGAGGAAACACCCTC,-0.561
2,TTCAGAATCTCTTCGTTCTTGG,0.596
3,AATCTCTTCGTTCTTGGCGTTC,-1.08
4,ATTCTCGATAAGTAGTACCTTG,-0.704
5,ACATCGTTGCGACACACCGGAG,-1.77
6,TTGGGGTCGGTCATAAGCGCGG,-1.09
7,ATTCAGAATCTCTTCGTTCTTG,0.126
8,AACATCGTTGCGACACACCGGA,-0.00294
9,TTTTCTATGAGTCACCGGGATT,-1.88
10,TTCCAGGCAACATCGTTGCGAC,-1
11,TTCGTTCTTGGCGTTCTCCTGA,0.781
12,TTCATCTGGGTGTAGTCCCGGA,-0.32

# Target: GPX2
# Assay: as above
# Settings: shRNA
row,Sequence,sensor-assay potency score (higher = more potent)
1,TTTTGGACAAGGGTGAAGGTGG,-0.672
2,TTGAGCTGGGTGAAGTCCCGGG,-0.183
3,TTGATGTCAGGCTCAATGTTGA,-0.614
4,TTGGACAAGGGTGAAGGTGGGC,0.00355
5,TATTGGTCTCTTCTAGCAGAGT,-1.55
6,TCACATTTTTGGACAAGGGTGA,0.0993
7,TATGAGGAACTTCTCAAAGTTC,-1.27

# Reference: the OligoGym collection
